# Data as given in PubChem BioAssay (NCI).
# About 83,000 compounds went through this panel and 20% of them were active in at least one assay; those are over-represented in the sample as a whole.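 48-hour exposure, single concentration, 96-well plates; percent growth endpoint where 0 means no net growth. Active: below 10.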 Values without a mark were called inactive. Calls of active or inactive are those of the source.
# Legend:
# Assay in all cases: NCI-60 one-dose screen, 48 h (100 = growth as untreated, 0 = no growth, -100 = all killed)
# Conditions in all cases: 10 µM unless noted
# SK-MEL-2 melanoma = tested on: SK-MEL-2 melanoma
# EKVX NSCLC = tested on: EKVX NSCLC
# SN12C renal = tested on: SN12C renal
# UO-31 renal = tested on: UO-31 renal
# TK-10 renal = tested on: TK-10 renal
# ACHN renal = tested on: ACHN renal
# CAKI-1 renal = tested on: CAKI-1 renal
# A498 renal = tested on: A498 renal
# CCRF-CEM leukemia = tested on: CCRF-CEM leukemia
# SR leukemia = tested on: SR leukemia
# RPMI-8226 leukemia = tested on: RPMI-8226 leukemia
# OVCAR-8 ovarian = tested on: OVCAR-8 ovarian
# OVCAR-5 ovarian = tested on: OVCAR-5 ovarian
# OVCAR-4 ovarian = tested on: OVCAR-4 ovarian
# SK-OV-3 ovarian = tested on: SK-OV-3 ovarian
# IGROV1 ovarian = tested on: IGROV1 ovarian
# OVCAR-3 ovarian = tested on: OVCAR-3 ovarian
# HS 578T breast = tested on: HS 578T breast
# NCI/ADR-RES ovarian = tested on: NCI/ADR-RES ovarian
# MOLT-4 leukemia = tested on: MOLT-4 leukemia
SMILES,growth (SK-MEL-2 melanoma),growth (EKVX NSCLC),growth (SN12C renal),growth (UO-31 renal),growth (TK-10 renal),growth (ACHN renal),growth (CAKI-1 renal),growth (A498 renal),growth (CCRF-CEM leukemia),growth (SR leukemia),growth (RPMI-8226 leukemia),growth (OVCAR-8 ovarian),growth (OVCAR-5 ovarian),growth (OVCAR-4 ovarian),growth (SK-OV-3 ovarian),growth (IGROV1 ovarian),growth (OVCAR-3 ovarian),growth (HS 578T breast),growth (NCI/ADR-RES ovarian),growth (MOLT-4 leukemia)
CCN(CC)c1ccc(/C=N/Nc2nc(-c3ccc(Br)cc3)cs2)c(O)c1,94.6%,90.9%,23.1%,65.4%,96.5%,76.1%,55.1%,102%,1.36% (active),3.58% (active),38.4%,81.6%,91.5%,70.2%,103%,78.8%,61.3%,102%,95.3%,–
COC(OC)C1=C(C)OC(N)=C(C#N)C12C(=O)Nc1ccccc12 (stereo not given),96.2%,99.7%,93.3%,70.3%,161%,84.9%,108%,125%,54.6%,–,94.3%,–,112%,101%,111%,92%,101%,95.4%,99.2%,95.9%
O=C1C(=Nc2ccc(F)c(Cl)c2)c2cccc3cccc1c23,97.5%,75.5%,57.3%,38.2%,111%,32.2%,55.4%,118%,6.25% (active),–,8.45% (active),3.58% (active),94.7%,86.1%,87.4%,66.4%,25.3%,89.9%,84.1%,–
COc1c(F)ccc(C(=O)Nc2ccc3nc(NC(=O)C4CCCN(S(=O)(=O)C5CC5)C4)sc3c2)c1F (stereo not given),54.9%,31.5%,65%,43.1%,74.5%,47%,46.6%,76%,18%,10.3%,19%,36.4%,–,–,43.7%,69.3%,66.5%,17.6%,33.2%,–
COc1cccc(/C=C/C(=O)c2ccc(OC)c(S(N)(=O)=O)c2)c1,96.5%,49.4%,14.5%,2.53% (active),21.2%,-40.4% (active),26.5%,115%,2.26% (active),–,-9.86% (active),10.5%,24.2%,57.7%,67.8%,42.1%,16.3%,91.6%,13.3%,–
COc1ccccc1/C=C/C(=O)c1ccc(OC)c(S(N)(=O)=O)c1,78.4%,23.2%,15.5%,24.7%,41.5%,21.4%,20.9%,105%,6.32% (active),–,4.34% (active),-9.18% (active),12.4%,42.9%,47.5%,38.9%,7.84% (active),60.4%,22.9%,–
N#Cc1c(-c2ccc(Cl)cc2)nc2n[nH]c(-c3ccc(Cl)cc3)c2c1-c1ccc(C(F)(F)F)cc1,-66.9% (active),-10.5% (active),-5.91% (active),-1.42% (active),15.9%,2.15% (active),-20.1% (active),50.5%,-7.76% (active),-21.8% (active),-2.57% (active),16.2%,-41.8% (active),2.98% (active),3.06% (active),-15% (active),-13.9% (active),–,-24.5% (active),–
COc1cc(CNC(=O)/C=C/c2ccc3c(c2)OCO3)ccc1OCc1cn(-c2cccc(C(F)(F)F)c2)nn1,54%,6.68% (active),21.4%,-4.4% (active),19.9%,0.888% (active),6.02% (active),57.7%,52.2%,41.5%,40.9%,-9.92% (active),–,34.9%,47.4%,44.7%,42.9%,–,4.67% (active),–
CC(=O)N1CCN(Cc2ccc3c(NNC(=O)c4cnccn4)nc4cc(F)ccc4n23)CC1,43.5%,16.2%,21.4%,10.6%,30.3%,11%,13.1%,50.2%,9.27% (active),–,25.7%,17.2%,50.1%,32.6%,25%,28.2%,56.7%,56.3%,7.69% (active),–
Cc1cnc(C(=O)NNc2nc3cc(F)ccc3n3c(C(=O)N4CC5CC(C4)N5)ccc23)cn1,53%,23.1%,32.1%,23.3%,41.2%,15.6%,23.1%,88.6%,17%,–,48.1%,20.2%,48.7%,38.4%,25.8%,39.9%,50.1%,62.9%,67%,–
Cc1cc(C)n(-c2ccc3nnc(-c4ccccc4)n3n2)n1,114%,88.5%,94.2%,-77.9% (active),95%,104%,74.7%,107%,112%,–,119%,96.9%,128%,92.9%,128%,111%,91.6%,117%,76.1%,–
COc1cc(OC)cc(-c2cc3ccc(N(C)C)cc3c(=O)[nH]2)c1,33.6%,47%,36.7%,52.4%,79.1%,31.2%,34.2%,121%,15.5%,–,29.2%,5.26% (active),45.5%,72.6%,40.2%,29.3%,4% (active),47.3%,0.753% (active),–
COc1ccc(C(=O)/C=C/c2cc3c(cc2Br)OCO3)cc1S(N)(=O)=O,89.2%,4.57% (active),-12.5% (active),-44.5% (active),16.8%,-23% (active),-20.2% (active),88.7%,5.43% (active),–,-13.6% (active),-21% (active),-7.93% (active),28%,69%,3.7% (active),-57.5% (active),30.3%,13.8%,–
COC(=O)/C=C/c1cccc2c1C(=O)NC(C)(c1cc3cc4ccccc4cc3oc1=O)N2 (stereo not given),79.4%,67.5%,35.1%,65.4%,99.7%,40.1%,61.9%,90.6%,53%,28%,40.2%,54.3%,–,5.78% (active),95.6%,65.2%,32%,29.5%,35.2%,–
CC(=O)NNc1ccc2nnc(-c3ccccc3)n2n1,102%,95.9%,97.1%,88.5%,106%,104%,90.9%,108%,108%,–,115%,100%,113%,109%,110%,108%,95.4%,100%,104%,–
CSc1ccccc1NC(=O)c1ccc2nnn(/C(C#N)=C/c3ccccn3)c2c1,-86.4% (active),-95.6% (active),-99% (active),-100% (active),-98.6% (active),-100% (active),-88.2% (active),82.9%,-27.5% (active),-5.23% (active),-29% (active),-86.6% (active),-95% (active),-96.5% (active),63.1%,-81.8% (active),-81.9% (active),–,-44.2% (active),–
CN1CCN(Cc2ccc(C(=O)Nc3cccc(C#Cc4cccc5[nH]nc(N)c45)c3)cc2C(F)(F)F)CC1,-88.9% (active),-93.6% (active),-94.7% (active),-98.2% (active),-96% (active),-98.3% (active),-88.5% (active),-80.7% (active),-20% (active),–,-45.1% (active),-98.1% (active),-94.8% (active),-60.9% (active),-89.1% (active),-70.8% (active),-46.6% (active),-17.5% (active),-61% (active),–
